Test results: PMC10726135, “HNF4α isoforms regulate the circadian balance between carbohydrate and lipid metabolism in the liver”
Over roughly 18,000 sequences, “log2 normalized intensity” has its median near 0.36; the highest 2% begin near 7.3. This is one part of a sample in which the highest values are shown more often than they occur.

molecular target: T1, HNF4alpha8 (COS-7 nuclear extract) (Homo sapiens, UniProt P41235-5 1-452); assay: protein-binding microarray; COS-7 nuclear extract on double-stranded Agilent 4x180k PBM; binding buffer, salt, pH and temperature not given in the material; high values mean tight binding; settings: chain copies: 2; label: 3' end of strand 1 on the slide; dsDNA, one strand shown
T1 sequence: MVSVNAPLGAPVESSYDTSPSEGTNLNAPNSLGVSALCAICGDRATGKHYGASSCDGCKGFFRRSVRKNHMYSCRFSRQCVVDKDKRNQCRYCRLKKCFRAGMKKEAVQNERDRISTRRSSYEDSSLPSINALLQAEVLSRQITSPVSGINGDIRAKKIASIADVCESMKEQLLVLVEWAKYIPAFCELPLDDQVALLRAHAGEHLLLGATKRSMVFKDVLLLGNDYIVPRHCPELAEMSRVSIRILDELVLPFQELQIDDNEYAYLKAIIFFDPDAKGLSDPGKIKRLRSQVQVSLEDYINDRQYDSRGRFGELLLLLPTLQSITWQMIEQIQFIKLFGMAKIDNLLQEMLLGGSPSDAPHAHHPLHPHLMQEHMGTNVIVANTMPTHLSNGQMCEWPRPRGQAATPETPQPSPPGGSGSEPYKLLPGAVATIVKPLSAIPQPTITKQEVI
Summary of the method: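 Nuclear extracts came from COS-7 cells transiently transfected by CaPO4 with a human HNF4α isoform expression vector. They were applied to a custom Agilent SurePrint G3 4x180k array of ~60-nt oligonucleotides, made double-stranded, with ~44,000 test sequences spotted in quadruplicate. Bound HNF4α was imaged at 2-µm resolution on an Agilent G2565CA scanner. Binding signal was taken as background-corrected, normalized gProcessedSignal from Agilent software.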

Row | Sequence | binding signal
1 | GCTTACAACTCTAAGGGGGAAAGTCCACGTGCCTAGGGAGATTAGAGTATCGGTCGA | 4.61 log2 normalized intensity
2 | TAAGGAGCTGAGTCATAGTGGACTTTGCCTGCCTAGGGAGATTAGAGTATCGGTCGA | 7.86 log2 normalized intensity
3 | AGAATGACCAGGAGTTTGGGATCAGACACGGCCTAGGGAGATTAGAGTATCGGTCGA | 0.332 log2 normalized intensity
4 | GCCAAAGGTCAGAGTTGAACCCTTGGGGCTGCCTAGGGAGATTAGAGTATCGGTCGA | 4.38 log2 normalized intensity
5 | GCTATCTTATCTTTGACCTTACCAGCCCACGCCTAGGGAGATTAGAGTATCGGTCGA | 2.94 log2 normalized intensity
6 | ACTCATTTCACATTGGTGCCCTTTGCCTTTGCCTAGGGAGATTAGAGTATCGGTCGA | 4.99 log2 normalized intensity
7 | ACTGACCTTTGAGAGTCAACACTGAAATAGGCCTAGGGAGATTAGAGTATCGGTCGA | 2.06 log2 normalized intensity
8 | AGCAATACATTGAACTTTGAACACCTCTTCGCCTAGGGAGATTAGAGTATCGGTCGA | 6.54 log2 normalized intensity
9 | ATGGTGACCATGTGATGTGAAGAGTGTGGAGCCTAGGGAGATTAGAGTATCGGTCGA | 1.31 log2 normalized intensity
10 | GAGAGTTTTCCTTGGCTGTGCTGCCCTTTGGCCTAGGGAGATTAGAGTATCGGTCGA | 4.01 log2 normalized intensity
11 | TGGGTGGGGGAAGTGTGGTCAAGGGTCAGTGCCTAGGGAGATTAGAGTATCGGTCGA | 4.76 log2 normalized intensity
12 | AGGCAGTCTGTTGACCTTTGGCCAAGGGCAGCCTAGGGAGATTAGAGTATCGGTCGA | 8.19 log2 normalized intensity
13 | AAGTGCGTCCTGTGGCAAAGGTGAATGACCGCCTAGGGAGATTAGAGTATCGGTCGA | 2.99 log2 normalized intensity
14 | TGACCTTGCAGTGGCAAGGCAAAAGAGACAGCCTAGGGAGATTAGAGTATCGGTCGA | 0.892 log2 normalized intensity
15 | GCAACCTTTGCTCTCCCTCCTCTCTGAGCAGCCTAGGGAGATTAGAGTATCGGTCGA | 2.28 log2 normalized intensity
16 | TCTTATTTACCGAAATGTGGGTGAGGCTGTGCCTAGGGAGATTAGAGTATCGGTCGA | 1.67 log2 normalized intensity
17 | CGCTCCCCGACCTCCTGCTGCAGCTCTGGGGCCTAGGGAGATTAGAGTATCGGTCGA | -0.577 log2 normalized intensity
18 | ACCTGGAACTGAAAGAGACCTTTGACATCAGCCTAGGGAGATTAGAGTATCGGTCGA | 5.23 log2 normalized intensity
19 | CTTCTCCGCGGCGGGCCCTCGACCTTTGCCGCCTAGGGAGATTAGAGTATCGGTCGA | 5.8 log2 normalized intensity
20 | AAATACCCTCTTTAGGGTAGCCTGGGTTAAGCCTAGGGAGATTAGAGTATCGGTCGA | 0.844 log2 normalized intensity
21 | TCTTTAAGGACCACATCAAAGGTCATCTCTGCCTAGGGAGATTAGAGTATCGGTCGA | 5.09 log2 normalized intensity
22 | GCCTGCCCCTCTGACCTCTCCTCCTACCTTGCCTAGGGAGATTAGAGTATCGGTCGA | 3.39 log2 normalized intensity
23 | CTCAAAGTCTAACCCAACTAAGAACACAGTGCCTAGGGAGATTAGAGTATCGGTCGA | 1.24 log2 normalized intensity
24 | ACTTTGGAACTCAGTTAATGTACAGAGTATGCCTAGGGAGATTAGAGTATCGGTCGA | 0.96 log2 normalized intensity
25 | CTGCTTTTATGACCTTTGACTGCAGAAGATGCCTAGGGAGATTAGAGTATCGGTCGA | 6.33 log2 normalized intensity
26 | CAAGGAAAGATAAATAGTGACAAATTGTATGCCTAGGGAGATTAGAGTATCGGTCGA | -0.0347 log2 normalized intensity
27 | AAGATAATGGGTCCGAAGGTCAGCTGACCAGCCTAGGGAGATTAGAGTATCGGTCGA | 5.57 log2 normalized intensity

Row | Sequence | binding signal
28 | GGGTTTGTTTTTTGCCCTTTGTACCCACACGCCTAGGGAGATTAGAGTATCGGTCGA | 8.41 log2 normalized intensity
29 | AATTTGAACCAAGATCTGTGAAAGAAAAGTGCCTAGGGAGATTAGAGTATCGGTCGA | -0.147 log2 normalized intensity
30 | TCACAGTGCCTCTGCAAGTTGGCCTTACTAGCCTAGGGAGATTAGAGTATCGGTCGA | -0.0691 log2 normalized intensity
31 | TTTGAACACCTCTTCTTTCTTCTCTGGTACGCCTAGGGAGATTAGAGTATCGGTCGA | 1.8 log2 normalized intensity
32 | AGCAGATGGCCAGCCTTTGGACTTTGAACTGCCTAGGGAGATTAGAGTATCGGTCGA | 11.2 log2 normalized intensity
33 | TTTATAATCCTAGCTTGGTTTTTCTGGGACGCCTAGGGAGATTAGAGTATCGGTCGA | 0.942 log2 normalized intensity
34 | TGTGCTAGATACTGGAGATATGTTGCTGGAGCCTAGGGAGATTAGAGTATCGGTCGA | 0.67 log2 normalized intensity
35 | CCCTCCCTAAATCCAGAGGTATTTGGCCCAGCCTAGGGAGATTAGAGTATCGGTCGA | 1.83 log2 normalized intensity
36 | GACAGCTGGGCCCTGCCTGACCTGCCCTTTGCCTAGGGAGATTAGAGTATCGGTCGA | 5.01 log2 normalized intensity
37 | GTGGGTGCCAAACAAAAAGGGCAAAGGTCAGCCTAGGGAGATTAGAGTATCGGTCGA | 8.84 log2 normalized intensity
38 | TGCCTTTGATCAGGGACCTTTGTTCCTTTAGCCTAGGGAGATTAGAGTATCGGTCGA | 5 log2 normalized intensity
39 | TCTTTTTAATCAATAATCTTTGCCCTTGAAGCCTAGGGAGATTAGAGTATCGGTCGA | 3.49 log2 normalized intensity
40 | ATTTGACCCTTGGCCAGGTGCAGTGGCTCAGCCTAGGGAGATTAGAGTATCGGTCGA | 3.54 log2 normalized intensity
41 | AGATCAGATGGGGTGAACTTTGGACCACATGCCTAGGGAGATTAGAGTATCGGTCGA | 8.04 log2 normalized intensity
42 | TCTGATACATTGGACAACTGTACTTTGGACGCCTAGGGAGATTAGAGTATCGGTCGA | 8.02 log2 normalized intensity
43 | TCTTTAGGCCAAACAAAAATATGGACTTTGGCCTAGGGAGATTAGAGTATCGGTCGA | 6.57 log2 normalized intensity
44 | TGCAAGTTACCTTGGGGTCAAAGTACATCCGCCTAGGGAGATTAGAGTATCGGTCGA | 9.54 log2 normalized intensity
45 | CAGTGAGGATGTGTGCTCGAGGTGGACTTTGCCTAGGGAGATTAGAGTATCGGTCGA | 7.48 log2 normalized intensity
46 | TGCCCTCACAGGTTCCAGCATGGACTTCACGCCTAGGGAGATTAGAGTATCGGTCGA | 3.32 log2 normalized intensity
47 | ATCTCCCAGTTCTTTTGACCTTTGCCTCATGCCTAGGGAGATTAGAGTATCGGTCGA | 8.61 log2 normalized intensity
48 | GAGCAGCACTTTTGGAGTTTGACCTGGAGCGCCTAGGGAGATTAGAGTATCGGTCGA | 6.24 log2 normalized intensity
49 | GGAGCAGAGCGATCAAAGGTCACAGAGACCGCCTAGGGAGATTAGAGTATCGGTCGA | 6.2 log2 normalized intensity
50 | AAGGGTCAATGTGATCAGGTGTGGGCATTAGCCTAGGGAGATTAGAGTATCGGTCGA | 1.3 log2 normalized intensity
51 | ACCCCTCCACTGGACAGCAGCTACATAAGGGCCTAGGGAGATTAGAGTATCGGTCGA | 1.83 log2 normalized intensity
52 | CTATTTCTGACCTTTGCACCAGAGATAATAGCCTAGGGAGATTAGAGTATCGGTCGA | 6.97 log2 normalized intensity
53 | CCCCTCAGTTTTTCTCTTTTGACCTTTGGAGCCTAGGGAGATTAGAGTATCGGTCGA | 9.54 log2 normalized intensity
54 | GCCTAAGCAGGGCTAGACTTTAACCCCCTTGCCTAGGGAGATTAGAGTATCGGTCGA | 6.24 log2 normalized intensity
